TCR activator: activators of T cell receptors. primary human leukocytes, anti-CD3, IL-2 HTRF, 48 h. Potency, µM (highest dose often 9.22 µM), without a hit: top-dose activation of IL-2 secretion, actives largely listed as activators. 330,000 tested, under 10 active. AID 504894; further: % of control where 0% means no effect
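48 hr co-incubation of compounds, a-CD3 beads and primary human leukocytes; IL-2 quantified homogeneously by HTRF with anti-IL-2 K and d2 conjugates.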
A-T KAP1 phos: candidate therapy for ataxia-telangiectasia; F2112 A-T fibroblasts, KAP-1 phosphorylation AlphaLISA; neocarzinostatin DNA damage 30 min before lysis; Potency, µM (highest dose often 57.5 µM), without a hit: at the highest dose activation, usual class: activators; 320,000 compounds, 0.19% hits; further: potency means the concentration at half of the fitted maximal effect; % of control where 0% means no effect; nearly all actives have a fitted effect of over 45% in size
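ATM-like activity read as KAP-1 phosphorylation via AlphaLISA donor/acceptor antibody pairs after lysis and 6 hr at 25C. Cells were ATM-null patient fibroblasts (F2112, hTERT), dosed 60 min, then exposed to the DSB inducer NCS for 30 min.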
GRP78 ERSR act: inducers of ER stress response in human glioma cells | 420,000 compounds, 0.02% hits | AID 602332 | U87-MG GRP78 promoter luciferase reporter, 16 h | Potency, µM, inactives show at the highest dose activation, hits mostly activators; further: potency means the concentration at half of the fitted maximal effect; series mostly up to about 76 µM; % of control where 0% means no effect; nearly all actives have a fitted effect of over 35% in size
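ERSR induction read as luciferase luminescence (Bright-Glo, 10 min at room temperature) in stably transfected human U87-MG glioma cells exposed to compounds for 16 h, using GRP78 as sensor.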
Mito fusion act: blocks mitochondrial division or promotes mitochondrial fusion; S. cerevisiae fusion-defective mutant growth rescue, CellTiterGlo 48 h; Potency, µM (top dose mostly 46.1 µM), for the others: at the top dose growth rescue (activation), hits mostly activators; 320,000 compounds, 0.23% hits; AID 485298; further: potency means the concentration at half of the fitted maximal effect; % of control where 0% means no effect; nearly all actives have a fitted effect of over 45% in size
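Read-out: ATP-based luminescence (CellTiterGlo, 10 min ambient) reporting growth of fusion-defective ts yeast after 48 hours at 37C on glycerol/ethanol YPEG medium in the presence of compound.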
MBNL1-CUG inh: inhibitors of human MBNL1 binding to CUG repeat RNA; AID 2675; 280,000 compounds, 0.036% hits; Q9NR56; Potency, µM (titrated, usually from 57.5 µM), inactives show at the top dose activity change, negative = inhibition, most hits filed as inhibitors; TR-FRET MBNL1-His/biotin-(CUG)12 binding, 665/545 ratio; active means well fitted inhibition curve with a large enough effect in the signal ratio, with a control signal flat, not every such curve was filed as active; inconclusive means small, poorly fitted or top-dose-only effect, or effect the other way, or a change in a side signal; inactive means no such curve, though single readings can be large or run the other way; the % refers to the signal ratio; further: potency means the concentration at half of the fitted maximal effect; on the % scale 0 is the no-effect control and ±100 the full control effect
Target sequence (Q9NR56 whole entry, looked up): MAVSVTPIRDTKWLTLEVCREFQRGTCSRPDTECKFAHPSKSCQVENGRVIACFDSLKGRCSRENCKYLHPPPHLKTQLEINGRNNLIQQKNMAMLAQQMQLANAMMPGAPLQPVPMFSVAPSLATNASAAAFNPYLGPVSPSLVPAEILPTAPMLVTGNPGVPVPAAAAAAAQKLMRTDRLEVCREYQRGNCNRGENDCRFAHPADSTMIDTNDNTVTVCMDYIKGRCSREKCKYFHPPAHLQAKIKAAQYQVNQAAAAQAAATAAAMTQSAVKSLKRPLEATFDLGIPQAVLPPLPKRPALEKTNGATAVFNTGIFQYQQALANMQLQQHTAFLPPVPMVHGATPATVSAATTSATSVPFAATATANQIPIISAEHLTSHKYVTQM
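Ratiometric TR-FRET (665 over 545 nm, excitation 340 nm) tracks disruption of MBNL1-His/biotin-(CUG)12 complex after 60 min at room temperature, with compounds at 92 nM to 58 uM final.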
ClpP mod: qHTS Assay for Activators of ClpP. ATP-dependent Clp protease proteolytic subunit (Bacillus subtilis (strain 168)), P80244. purified B. subtilis ClpP, FRET peptide cleavage, 20 min. Potency, µM (series often up to 57.5 µM), for inactives: at the highest dose activity change, negative = active. 340,000 compounds, 1.9% hits. AID 651965, 2013; active means well fitted falling curve with a large enough effect; inconclusive means small, poorly fitted or top-dose-only effect; inactive means no such curve, though single readings can be large or run the other way; further: potency means the concentration at half of the fitted maximal effect; the source files actives as falling curves though it sought activators and does not explain the sign; nearly all actives have a fitted effect of over 65% in size
Target sequence (P80244 whole entry, looked up): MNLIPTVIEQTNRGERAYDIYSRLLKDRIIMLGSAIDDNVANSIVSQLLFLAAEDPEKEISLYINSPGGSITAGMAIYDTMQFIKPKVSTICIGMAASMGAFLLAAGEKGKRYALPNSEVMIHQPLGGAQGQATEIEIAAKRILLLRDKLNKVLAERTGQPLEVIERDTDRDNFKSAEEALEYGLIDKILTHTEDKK
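ClpP 10 microg/mL final, pH 8 Tris/KCl buffer with BSA, glycerol, Tween-20; compound pinned in; FRET-FV substrate; RT 20 min; Ex320/Em430; ΔFRET vs ADEP 5.8 microM, DMSO, no enzyme.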
* hit, by the source's call; ? = inconclusive; . = no result given; [ ] = remark or other dose. In the library only some 1.8% were active in any assay of this set; here they are far more common. Unless noted, the call rests on the fitted dose curve; in most records, active means well fitted curve in the direction sought with a large enough effect; inconclusive means small, poorly fitted or top-dose-only effect, or another doubt; inactive means no such curve, though single readings can be large; an effect the other way counts as inactive or inconclusive.

SMILES	TCR activator	A-T KAP1 phos	GRP78 ERSR act	Mito fusion act	MBNL1-CUG inh	ClpP mod
COc1ccc2c(c1)c(=O)oc1cc(OCC(=O)N3CCCC(C)C3)ccc12 (stereo unspecified)	5.3%	-0.1%	-3.5%	-27.4%	4.5%	?
O=C(OCC(=O)N1CCOCC1)c1ccc2ccccc2c1O	1.3%	5.1%	1.7%	-4.4%	.	28.2µM*
Cc1nc2c(C(=O)NCCc3ccc(Cl)cc3)cnn2c(C)c1Cc1c(F)cccc1Cl	.	.	0.8%	.	.	-0.7%
O=C(CNS(=O)(=O)c1cccc(Cl)c1)Nc1ccc(-c2nc3ccccc3s2)cc1	-2.7%[46.1 µM]	3.7%	1.7%	0.3%	73.1%	-2.2%
CC(=O)OCC(NC(=O)C(C)NC(=O)OC(C)(C)C)C1OC(n2cc(F)c(=O)[nH]c2=O)C(OC(C)=O)C1OC(C)=O (stereo unspecified)	.	.	-2.5%	.	.	.
COC(=O)c1c(OCC2CCCN(C)C2)cc(=O)n2c1CCN(Cc1ccc(OC)c(O)c1)CC2 (stereo unspecified)	.	.	-6.8%	.	.	.
COc1ccccc1-n1cc(C(=O)NCCN2Cc3ccccc3OC(c3ccsc3)C2)cn1 (stereo unspecified)	.	.	1.9%	.	.	.
O=C(NCCN1CCCCC1)c1ccc(Cn2c(SCc3ccc(F)cc3)nc3cccnc32)cc1	.	.	-0.8%	.	.	31.6µM*
O=C(c1cnc(N2CCCCC2)c2ccccc12)N1CCN(c2ccc(Cl)cc2)CC1	.	.	-5.5%	.	.	25.1µM*
c1cncc(CNc2cc(-c3ccc4c(c3)OCO4)ncn2)c1	.	.	3.6%	.	.	.
COc1cccc(/C=N/Nc2snc(SC)c2C#N)c1O	1.2%[46.1 µM]	1.1%	-0.9%	5.01µM*	-16.8%[11.5 µM]	?
CN(C)C(=O)Cn1c(SCC(=O)Nc2ccc3c(c2)OCO3)nc2ccccc21	-4.3%[46.1 µM]	-3.5%	-4.5%	-4.7%	2.4%	15.8µM*
Cc1cccc2c(=O)n3c(cc12)-c1[nH]c2ccccc2c1CC3	-5.7%	.	-1.6%	.	.	14.1µM*
Cc1c(C(=O)NC2CCCCCC2)sc2ncnc(NCC3CCCO3)c12 (stereo unspecified)	.	.	3.1%	.	.	.
COc1ccc(C(=O)c2sc(NC(C)C)nc2N)cc1OC	12.1%	-6.1%	-9.3%	4.8%	13.2%	25.1µM*
COc1cccc(C2(CC(=O)N3CCC(c4nc5ccc(F)cc5[nH]4)CC3)CC(=O)N(C)C2=O)c1 (stereo unspecified)	.	.	-5.8%	.	.	.
CCOc1ccc(C2Nc3c(C)cccc3-c3cc(C)nn32)cc1 (stereo unspecified)	.	.	-3.3%	.	.	3.5%
Cc1cccnc1-c1cccc2c1OC(CNC(=O)/C=C/c1cccs1)C2 (stereo unspecified)	.	.	-1.5%	.	.	.
CC(NS(=O)(=O)c1cccc(Cl)c1)C(=O)Nc1ccc(-c2nc3ccccc3s2)cc1 (stereo unspecified)	4.3%	2.7%	3.7%	-1.7%	6.4%	35.5µM*
Cc1cc(C)cc(CN2CCOc3ccc(CN4CCC(O)(c5cccnc5)CC4)cc3C2)c1	.	.	-3.7%	.	.	.
OCc1ccc(-c2ccc(-c3ccc(CO)s3)o2)s1	.	.	9.0%	.	.	.
O=C(c1cnccn1)N1CCC2(CC1)CN(C(c1ccccc1)c1ccccc1)C2	.	.	-0.1%	.	.	.
CCC1(c2ccccc2)NC(=O)NC1=O (stereo unspecified)	.	.	0.8%	.	.	.
CN(C)S(=O)(=O)c1cccc(NC(=O)c2cc(-c3cccs3)nc3ccccc23)c1	2.9%[46.1 µM]	7.2%	5.3%	1.1%	.	15.8µM*
Cc1ccc(-c2noc(-c3cc4ccccc4oc3=O)n2)cc1	0.3%	-5.0%	1.3%	1.2%	-1.1%	-7.2%
SMILES	TCR activator	A-T KAP1 phos	GRP78 ERSR act	Mito fusion act	MBNL1-CUG inh	ClpP mod
COCCNC(=O)C(=O)N/N=C(\C)CC(=O)Nc1ccc(Cl)cc1Cl	-2.9%	4.7%	-1.4%	19.7%	.	28.2µM*
CC(=O)N(C)c1ccc(NC(=S)Nc2cccc3ccccc23)cc1	-0.9%[46.1 µM]	-7.2%	?	-10.3%	2.2%	31.6µM*
COc1ccc(CC(=O)Nc2ccc(-c3cn4ccc(C)cc4n3)cc2)cc1	5.7%	2.2%	-3.9%	2.2%	1.4%	15.8µM*
Nc1c(Cl)cc(/C=C2\C=Cc3ccccc32)cc1Cl	.	.	4.5%	.	.	-1.0%
Cc1ccc(SCC(=O)Nc2ccc(-c3nc4ccccc4[nH]3)cc2)cc1	-1.4%[46.1 µM]	2.0%	4.4%	-6.1%	-2.6%	25.1µM*
N#CC1=C(O)C(c2ccccc2)n2c1nc(=O)c1ccccc12 (stereo unspecified)	3.5%	.	2.3%	-3.2%	-1.9%	17.8µM*
CC1(C)CC(=O)C=C(Nc2ccc(OCC(F)(F)C(F)F)cc2)C1	-4.3%	1.8%	3.7%	2.6%	3.7%	17.8µM*
CCCc1cc(=O)n2[nH]c(C)cc2n1	5.3%	-1.9%	-3.5%	-2.5%	-3.7%	31.6µM*
CC(C)CN(C[C@@H](OP(=O)(O)O)[C@H](Cc1ccccc1)NC(=O)O[C@@H]1CCOC1)S(=O)(=O)c1ccc(N)cc1	.	.	-2.3%	.	.	.
COc1cccc(Cn2c(=O)c(-c3ccc(Cl)cc3)nc3cncnc32)c1	.	.	-6.4%	.	.	.
COc1ccc(C(=O)O/N=C(\N)c2ccc(Br)cc2)cc1	8.5%	?	0.9%	10µM*	-18.8%	-10.7%
CCCn1c(=NC(=O)c2ccco2)c(C(=O)OCC)cc2c(=O)n3ccccc3nc21	9.9%	2.1%	-3.0%	9.1%	?	17.8µM*
CCC(COC)NC(=O)c1cnn(-c2ncc3c(n2)-c2ccccc2CCC3)c1C (stereo unspecified)	.	.	-0.5%	.	.	.
CCN(CC)c1ccc2c(C)cc(=O)oc2c1	-7.0%	31.6µM*	-0.5%	9.4%	.	3.7%
CCOC(=O)c1cc2c(=O)n3cccc(C)c3nc2n(CC2CCCO2)c1=NC(C)=O (stereo unspecified)	9.9%	.	-2.1%	.	.	1.26µM*
COc1ccc2sc(-c3ccc(N(C)C)cc3)c(C#CC(C)(C)O)c2c1	13.7%	31.6µM*	-4.3%	23.6%	.	4.3%
